Experiment [1] addresses Rap guanine nucleotide exchange factor 3 (Homo sapiens) (UniProt O95398). Briefly: Confirmatory qHTS for antagonist of cAMP-regulated guanine nucleotide exchange factor 3 (EPAC1) (AID 1645880). Also: nearly all actives have a fitted effect of over 55% in size. Also: potency is read from the fitted curve at half-maximal effect. An outline of the steps:
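Nucleotide exchange uses 100 nM EPAC1, 250 nM RAP1B-BODIPY-GDP and 50 uM GDP, with compounds in a concentration-titration series. After 5 min at room temperature, fluorescence (480 nm ex/540 nm em) is read every 5 min for 30 min. Data are normalized to control ATA and DMSO.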
(In general: qHTS replaces the single test concentration by a dilution series.)

Experiment [2] shares this target. Briefly: Confirmatory qHTS for agonist of cAMP-regulated guanine nucleotide exchange factor 3 (EPAC1) (AID 1645881).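 Also: EPAC1 catalysed release of BODIPY-GDP from Rap1B seen as fluorescence loss; 100% = effect of cAMP agonist control; nearly all actives have a fitted effect of over 75% in size.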
In experiment [3] the target is Rap guanine nucleotide exchange factor 4 (Homo sapiens) (UniProt Q8WZA2). Briefly: Confirmatory qHTS for agonist of cAMP-regulated guanine nucleotide exchange factor 4 (EPAC2) (AID 1645884).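 Also: nucleotide exchange releases bodipy-GDP from Rap1 and this lowers its fluorescence; % is scaled to controls: 0 for no effect and ±100 for the full control effect; nearly all actives have a fitted effect of over 65% in size.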
Experiment [4] has the same target. Put plainly: Confirmatory qHTS for antagonist of cAMP-regulated guanine nucleotide exchange factor 4 (EPAC2) (AID 1645885). Also: nearly all actives have a fitted effect of over 25% in size. Also: potency is read from the fitted curve at half-maximal effect. As to activity change, negative = inhibition: % is scaled to controls: 0 for no effect and ±100 for the full control effect.
Experiment [5] deals with Rap guanine nucleotide exchange factor 3 (Homo sapiens) (UniProt O95398). Put plainly: Counterscreen qHTS for antagonist of cAMP-regulated guanine nucleotide exchange factor 3 (EPAC1) (AID 1645888).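 Also: fluorescence loss as bound BODIPY-GDP is released from Rap1B; % of control where 0% means no effect.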 An outline of the steps:
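Rap1B–BODIPY-GDP (250 nM) with 50 uM GDP; compounds pin-transferred to 9.74 nM–152 uM final (activator) or from 7.32 nM upwards (inhibitor). Fluorescence Ex/Em 480/540 nm read at 5 and 30 min, then after adding cAMP or buffer, at room temperature.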
Background: Counterscreens check selectivity or assay interference.

Structures are written as SMILES. Results filed as inconclusive are left out. A number with no mark means an inactive call. Activity calls are given as the source filed them. Calls follow the shape of the dose curve; as a rule, active = well fitted curve in the direction sought with a large enough effect; inconclusive = small, poorly fitted or top-dose-only effect, or another doubt; inactive = no such curve, though single readings can be large; an effect the other way counts as inactive or inconclusive.

Sequence of Rap guanine nucleotide exchange factor 4 (Homo sapiens) (Q8WZA2 whole entry, looked up): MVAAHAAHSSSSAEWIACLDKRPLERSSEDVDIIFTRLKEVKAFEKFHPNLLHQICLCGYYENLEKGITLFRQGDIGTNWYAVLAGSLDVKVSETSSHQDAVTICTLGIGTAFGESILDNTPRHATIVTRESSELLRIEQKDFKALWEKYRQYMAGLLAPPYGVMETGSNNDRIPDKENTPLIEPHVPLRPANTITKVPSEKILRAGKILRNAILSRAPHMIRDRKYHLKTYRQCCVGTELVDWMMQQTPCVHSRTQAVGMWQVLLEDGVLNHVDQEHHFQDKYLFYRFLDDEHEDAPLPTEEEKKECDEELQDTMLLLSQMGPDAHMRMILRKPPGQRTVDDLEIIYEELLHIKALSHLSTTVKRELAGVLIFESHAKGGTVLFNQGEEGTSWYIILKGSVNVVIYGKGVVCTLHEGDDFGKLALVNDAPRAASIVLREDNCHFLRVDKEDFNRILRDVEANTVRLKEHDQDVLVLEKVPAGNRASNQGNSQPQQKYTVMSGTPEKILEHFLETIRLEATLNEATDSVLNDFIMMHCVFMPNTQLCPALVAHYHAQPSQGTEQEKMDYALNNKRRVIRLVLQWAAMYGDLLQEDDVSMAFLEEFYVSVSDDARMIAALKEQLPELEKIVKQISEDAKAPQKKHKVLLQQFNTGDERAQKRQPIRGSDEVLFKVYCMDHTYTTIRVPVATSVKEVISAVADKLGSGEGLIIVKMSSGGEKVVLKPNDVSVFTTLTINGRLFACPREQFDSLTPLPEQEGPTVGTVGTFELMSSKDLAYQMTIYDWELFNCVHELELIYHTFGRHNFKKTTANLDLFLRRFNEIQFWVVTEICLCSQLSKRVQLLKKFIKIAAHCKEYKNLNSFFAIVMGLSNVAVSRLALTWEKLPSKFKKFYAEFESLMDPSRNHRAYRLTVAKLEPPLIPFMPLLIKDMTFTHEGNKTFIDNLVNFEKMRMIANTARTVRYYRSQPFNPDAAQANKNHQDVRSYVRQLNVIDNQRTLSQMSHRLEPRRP
Sequence of Rap guanine nucleotide exchange factor 3 (Homo sapiens) (O95398 whole entry, looked up): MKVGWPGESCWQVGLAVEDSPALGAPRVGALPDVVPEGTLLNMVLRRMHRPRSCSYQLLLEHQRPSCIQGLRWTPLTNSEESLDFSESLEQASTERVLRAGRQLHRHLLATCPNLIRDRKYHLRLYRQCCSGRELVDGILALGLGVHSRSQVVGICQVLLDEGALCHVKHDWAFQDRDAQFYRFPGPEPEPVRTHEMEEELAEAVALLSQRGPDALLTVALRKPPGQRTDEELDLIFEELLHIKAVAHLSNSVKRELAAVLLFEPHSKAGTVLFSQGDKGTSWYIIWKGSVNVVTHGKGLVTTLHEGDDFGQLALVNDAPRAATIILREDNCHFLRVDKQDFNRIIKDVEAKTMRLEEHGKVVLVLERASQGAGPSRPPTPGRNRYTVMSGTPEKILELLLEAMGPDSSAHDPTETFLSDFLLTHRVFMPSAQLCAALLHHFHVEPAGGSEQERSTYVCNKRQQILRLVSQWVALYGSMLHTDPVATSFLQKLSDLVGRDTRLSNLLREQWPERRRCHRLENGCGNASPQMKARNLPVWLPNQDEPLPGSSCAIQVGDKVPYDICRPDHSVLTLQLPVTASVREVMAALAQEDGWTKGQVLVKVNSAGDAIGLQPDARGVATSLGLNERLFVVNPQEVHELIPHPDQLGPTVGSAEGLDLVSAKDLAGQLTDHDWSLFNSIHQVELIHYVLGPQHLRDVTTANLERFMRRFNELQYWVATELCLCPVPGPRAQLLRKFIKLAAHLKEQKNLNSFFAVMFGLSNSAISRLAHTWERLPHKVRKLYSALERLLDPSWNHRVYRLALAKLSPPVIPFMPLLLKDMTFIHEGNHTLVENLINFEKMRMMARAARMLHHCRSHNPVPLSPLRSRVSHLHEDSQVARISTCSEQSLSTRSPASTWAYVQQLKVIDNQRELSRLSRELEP

In the case of `CCOC(=O)C(Cc1ccc(NC(=O)/C(=C\c2ccccc2)NC(=O)c2ccccc2)cc1)N1C(=O)c2ccccc2C1=O` (stereo not given), the Potency entry in experiment [1], in experiment [2], in experiment [3], in experiment [4] and in experiment [5] was “inactive” each time.
As for `COc1cccc(NC(=O)Cn2cc(C(=O)C3CC3)c3ccccc32)c1`, the Potency result in experiment [1], in experiment [2], in experiment [3], in experiment [4] and in experiment [5] was “inactive” each time.
As to `Cc1ccccc1OCCC(=O)OCC(=O)NC1CCCCC1`, the Potency entry in experiment [1], in experiment [2] and in experiment [4] was “inactive” throughout. Also, the activation in experiment [3] is 3.43% [at 17.1 µM, percent relative to cAMP agonist control]. For the same compound, in experiment [5], the activity change, negative = inhibition is 6.94% [at 30.8 µM].
`O=C(CSc1nnc(SCc2ccccc2)s1)N/N=C/C=C/c1ccco1`: the Potency in experiment [1] is 12.6 µM (active). Besides, the Potency entry in experiment [2] and in experiment [4] was “inactive” throughout. Also, in experiment [3], the activation was 3.41% [at 17.1 µM, percent relative to cAMP agonist control]. For the same compound, in experiment [5], the activity change, negative = inhibition is -6.93% [at 30.8 µM].
On to `CCn1c2ccccc2c2cc(NC(=O)CSc3nnc(-c4cccc(C)c4)o3)ccc21`, for which the Potency result in experiment [1], in experiment [2] and in experiment [4] was “inactive” throughout. The activation in experiment [3] is 3.98% [at 17.1 µM, percent relative to cAMP agonist control]. In experiment [5], the activity change, negative = inhibition is 9.03% [at 30.8 µM].
`O=c1oc(-c2ccccc2NS(=O)(=O)c2ccccc2)nc2ccccc12`: the Potency result in experiment [1], in experiment [2] and in experiment [4] was “inactive” each time. In addition, the activation in experiment [3] was 2.35% [at 17.1 µM, percent relative to cAMP agonist control]. Further, the activity change, negative = inhibition in experiment [5] is 2.74% [at 30.8 µM].
As to `C#Cc1ccc([C@@H]2C=C(C(=O)NCc3nc4ccccc4[nH]3)O[C@H](OCC)[C@H]2CCCO)cc1`, the Potency result in experiment [1], in experiment [2] and in experiment [4] was “inactive” in each case. The activation in experiment [3] was 7.11% [at 17.1 µM, percent relative to cAMP agonist control]. In addition, the activity change, negative = inhibition in experiment [5] was -6.31% [at 30.8 µM].
`CCc1ccccc1NC(=O)c1cc2sc(Cl)cc2n1CC`: the Potency entry in experiment [1], in experiment [2], in experiment [3], in experiment [4] and in experiment [5] was “inactive” each time.
Turning to `O=c1c(Cl)c(Cl)cnn1Cc1nnc(-c2ccccc2Br)o1`, in experiment [1], the Potency was 42.6 µM (active). The Potency result in experiment [2], in experiment [3], in experiment [4] and in experiment [5] was “inactive” throughout.
Regarding `COc1ccc(C2NC(=O)N(C)C3=C2C(=O)N(c2cccc(Cl)c2)C3)cc1` (stereo not given), the Potency entry in experiment [1], in experiment [2], in experiment [3], in experiment [4] and in experiment [5] was “inactive” throughout.
In the case of `CC(C)c1ccc(NC(=O)c2ccc(Cn3nc(N4CCN(c5ccccc5)CC4)ccc3=O)o2)cc1`, the Potency in experiment [1] was 84.9 µM (active). Moreover, the Potency entry in experiment [2], in experiment [3], in experiment [4] and in experiment [5] was “inactive” in each case.
Consider `CN(C(=O)c1cc(-c2ccccc2)on1)C1CCCCC1`, for which the Potency entry in experiment [1], in experiment [2] and in experiment [4] was “inactive” each time. Besides, in experiment [3], the activation is 6.82% [at 17.1 µM, percent relative to cAMP agonist control]. Further, the activity change, negative = inhibition in experiment [5] was 29.1% [at 30.8 µM].
In the case of `O=C(c1cccc(-n2cccc2)c1)N1CCN(S(=O)(=O)c2ccccc2)CC1`, in experiment [1], the Potency is 37.9 µM (active). Besides, the Potency result in experiment [2], in experiment [3], in experiment [4] and in experiment [5] was “inactive” each time.
As for `Cc1ccc(O)c(N=Cc2cc(Cc3ccccc3)cc([N+](=O)[O-])c2O)c1`, the figures for the Potency in experiment [1] and in experiment [4] were 33.8 µM (active) and 47.8 µM (active), respectively. For the same compound, the Potency entry in experiment [2], in experiment [3] and in experiment [5] was “inactive” each time.
Turning to `N#CCC(=O)Nc1sc2c(c1C(N)=O)CCCC2`, the Potency entry in experiment [1], in experiment [2] and in experiment [4] was “inactive” in each case. Further, the activation in experiment [3] was 10.1% [at 17.1 µM, percent relative to cAMP agonist control]. For the same compound, in experiment [5], the activity change, negative = inhibition is -6.4% [at 30.8 µM].
With `Cc1ccc(C(=O)Nc2ccc(N3CCOCC3)c3nonc23)cc1[N+](=O)[O-]`, the Potency in experiment [1] is 47.8 µM (active). For the same compound, the Potency result in experiment [2], in experiment [3], in experiment [4] and in experiment [5] was “inactive” in each case.
With `Cc1cscc1-c1ccc(C(=O)Nc2c(C)cccc2C)o1`, the Potency result in experiment [1], in experiment [2] and in experiment [4] was “inactive” in each case. Moreover, the activation in experiment [3] is 7.37% [at 17.1 µM, percent relative to cAMP agonist control]. Besides, in experiment [5], the activity change, negative = inhibition is -5.01% [at 30.8 µM].
As to `COc1cc(OC)c(NC(=O)N2CCC(CN3CCOCC3)CC2)cc1Cl`, the Potency entry in experiment [1], in experiment [2], in experiment [3], in experiment [4] and in experiment [5] was “inactive” each time.
As to `O=C1CC(=O)N(CCc2ccccc2)C(=O)N1CCc1ccccc1`, the Potency result in experiment [1], in experiment [2], in experiment [3], in experiment [4] and in experiment [5] was “inactive” each time.
For the compound `CS(=O)(=O)Nc1ccc(C2=NN(C(=O)c3cccc(F)c3)C(c3cccs3)C2)cc1` (stereo not given), the Potency result in experiment [1], in experiment [2], in experiment [3], in experiment [4] and in experiment [5] was “inactive” throughout.
With `CC(C)Cn1c(N)c(C(=O)NCC2CCCO2)c2nc3ccccc3nc21` (stereo not given), the Potency in experiment [1] was 21.3 µM (active). Also, the Potency result in experiment [2], in experiment [3], in experiment [4] and in experiment [5] was “inactive” each time.

For the origin of these results see PubChem BioAssay (NCATS).
